In PubChem BioAssay AID1347434 (National Center for Advancing Translational Sciences (NCATS), 2020):
Where “and” joins values, the source holds several entries; their conditions need not be identical. Identical values can stand only once. The campaign covered roughly 1,200 compounds. About 30 (2%) were called active. Not shown: some 23% with an inconclusive outcome. For the sample, actives were picked, then their nearest neighbours and some compounds at random. Values without a mark were called inactive. Calls follow the shape of the dose curve; as a rule, active = well fitted inhibition curve with a large enough effect; inconclusive = small, poorly fitted or top-dose-only effect; inactive = flat fitted curve, though single readings scatter.

The molecules below were run against Single-stranded DNA cytosine deaminase (Homo sapiens) (UniProt Q9GZX7) (assay: Confirmatory qHTS assay for inhibitors of Activation Induced Cytidine Deaminase (AID): AID signals). Settings: recombinant AID, FRET deamination/UDG coupled fluorescence, 4 h; series mostly up to 115 µM; activity, negative = inhibition: at the top concentration.
From the text: Assay Provider (PI) Patricia Gearhart Ph.D. National Institute on Aging National Institute of Health (NIH), Bethesda, MD Assay Provider (PI) Rahul Kohli Ph.D. Perelman School of Medicine University of Pennsylvania, Philadelphia, PA Activation-Induced Deaminase (AID) is a cytosine deaminase which converts cytosine into uracil within stretches of ssDNA. The presence of uracil in DNA initiates a cascade of mutagenic DNA repair to introduce point mutations and DNA double strand breaks. Specific targeting of AID to the immunoglobulin heavy chain loci (Igh) promotes mutagenesis in the antibody variable region for somatic hypermutation (SHM) or switch regions leading to class switch recombination (CSR). However, AID also plays a role in accumulating unnecessary mutations across the genome. Mis-targeting of AID results in the initiation of tumor development and leads to greater drug resistance among cancer cells when continually expressed. To identify an AID inhibitor, a small molecule library will be screened in collaboration with NCATS core facility at NIH. To confirm biological function, inhibitors will be examined in an in vitro murine B-cell activation assay and subsequent secondary validation screens. Top molecules will be further screened to identify inhibitory efficacy against a wild type primary splenocytes assay. Using these approaches, we hope to identify a small molecule with great efficacy and low toxicity for use as a molecular probe to further characterize AID's intricacies, or even as a therapeutic. A FRET based analysis of cytosine deamination, was developed to identify potential inhibitors of AID catalytic activity. This screen has two signal output, Read 1 evaluates the AID inhibition response. The second readout (Read 2) evaluates UDG response and is uses as a counterscreen to exclude false positive inhibitors. Inhibition in AID and inactivity in the UDG signal is the desired outcome for this assay.
PROTOCOL TABLE SEQUENCE No. (e.g., 1, 2, 3, etc.); […] (e.g., Cells, Incubation, Reagent, etc.); VALUE; DESCRIPTION 1a; Reagent; 3 uL; [4/3x] 1 uM AID/2.67 U/mL UDG 1b; Reagent; 3 uL; 2 U/mL UDG 1c; Reagent; 3 uL; 1 uM AID 2a; Compound; 46 nL; Follow-up plates (0.64 uM - 10 mM) 2b; Control; 46 nL; ATA (16.4 nM - 10 mM) 3; Time; 10 min; incubation at room temperature 4; Reagents; 1 uL; [4x] 250 nM DJC20 / 250 nM DJC23 [Substrate] 5; Time; 4 hr; incubation at room temperature 6; Reagent; 4 uL; [2x] 250 mM NaOH 7; Time; 15 sec; centrifuge at 1000 rpm 8; Time; 30 min; incubation at room temperature 9a; Detection; fluorescence (Read 1: AID); EnVision (PerkinElmer) plate reader, 540 excitation and 590 emission filters 9b; Detection; fluorescence (Read 2: UDG); EnVision (PerkinElmer) plate reader, 560 excitation and 665 emission filters NOTES (numbers refer to sequence above) 1a; Reagents were dispensed in a medium-binding black solid-bottom Greiner plates (789176F) using a BioRptr liquid dispenser. Dispense 3 uL of [4/3x] 1 uM AID (provided by Kohli lab) and [4/3x] 2 U/mL UDG (NEB M0280L) into columns 1, 2, 5 to 48. 1b; Dispense 3 uL of [4/3x] 2 U/mL UDG into column 3. 1c; Dispense 3 uL of [4/3x] 1 uM AID into column 4. 2a; Compound ([…] [uM]: 0.64; 3.2; 16; 80; 400; 2,000; 10,000; 20,000) double pin-transferred (Dip Factor = 2) using the Kalypsys (Wako USA) pintool equipped with a 1536 pinhead for a final concentration range of 7.32 nM - 114 uM. 2b; 10 mM Aurintricarboxylic Acid (Sigma A1895) (ATA, 8-point, n = 2, 1:2.5 dilution in column 2) double pin-transferred (Dip Factor = 2) using the Kalypsys (Wako USA) pintool equipped with a 1536 pinhead for a [final] range of 186 nM - 114 uM. 3; Room temperature incubation. 4; Dispense 1 uL of substrate mixture from the Kohli lab [4x] […] DJC20 and [4x] 250 nM DJC23 into columns 1 to 48 . 5; Room temperature incubation. 6; Dispense 4 uL of […] [2x] 250 mM NaOH into columns 1 to 48. 7; Centrifugation step to remove bubbles. […]
% is scaled to controls: 0 for no effect and ±100 for the full control effect; potency is read from the fitted curve at half-maximal effect.

Chain of Single-stranded DNA cytosine deaminase (Homo sapiens) (Q9GZX7 whole entry, looked up): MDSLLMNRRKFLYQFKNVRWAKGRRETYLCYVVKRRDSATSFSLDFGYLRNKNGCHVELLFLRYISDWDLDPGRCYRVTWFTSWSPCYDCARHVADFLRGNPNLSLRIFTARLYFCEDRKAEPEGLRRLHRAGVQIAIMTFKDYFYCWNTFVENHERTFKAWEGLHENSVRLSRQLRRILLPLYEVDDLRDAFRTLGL

Row | SMILES | activity, negative = inhibition [%] | Potency
1 | CCOC(=O)c1c(C)n(-c2ccccc2)c2ccc(OC(=O)c3ccccc3NC(=O)C(C)(C)C)cc12 | 11.3 | 
2 | Cc1cc(Nc2cccc(F)c2)n2nc(-c3ccco3)nc2n1 | 7.61 | 
3 | O=C(CSC1=Nc2ccccc2N=C(c2ccc(F)cc2)C1)Nc1cccc(C(F)(F)F)c1 | -7.07 | 
4 | CCOc1ccc(-c2nn(-c3ccccc3)cc2C2NC(=O)NC(C)=C2C(=O)OC(C)C)cc1 (stereo not given) | -5.41 | 
5 | Cc1cccc(N2CCN(C(=O)Cn3ncc4c3-c3cc(C)ccc3OC4)CC2C)c1 (stereo not given) | -19 | 
6 | CCn1c(SCc2ccc(F)cc2Cl)nc(=O)c2c(C(=O)OC)cc(C3CC3)nc21 | -28.3 | 
7 | CCCCSCCCNC(=O)c1cn(CC)c2ccc(S(=O)(=O)N(C)C3CCCCC3)cc2c1=O | -21.7 | 
8 | CN1CCN(c2nc3c(S(=O)(=O)c4ccc(Cl)cc4)nnn3c3ccsc23)CC1 | -27.7 | 
9 | COc1ccc(OC)c(Nc2sc(C(=O)c3ccccc3)c(N)c2S(=O)(=O)c2ccccc2)c1 | -2.04 | 
10 | COc1ccc(Nc2ncc(C(=O)Nc3cccc(OC)c3)c3ccccc23)cc1 | -1.42 | 
11 | Cc1ccc(C)c(N2CCN(CCCNc3ncnc4onc(-c5ccc(Cl)cc5)c34)CC2)c1 | -2.73 | 
12 | O=C(NCCn1cc(SCc2cccc(F)c2)c2ccccc21)c1cccc(C(F)(F)F)c1 | 2.49 | 
13 | CC1CCCN(C(=O)c2ccc(CSc3nc4ccncc4n3Cc3ccccc3)cc2)C1 (stereo not given) | -7.61 | 
14 | CC(C)(C)c1ccc(S(=O)(=O)c2cnc(SCC(=O)Nc3ccc(F)c(Cl)c3)[nH]c2=O)cc1 |  | 35.5 µM (active)
15 | Cc1ccc(C2CCN(C(=O)c3cnn(-c4cccc(Cl)c4)c3C3CCN(C(=O)OC(C)(C)C)CC3)C2)cc1 (stereo not given) | -1.75 | 
16 | Cc1ccccc1Nc1c(-c2ccc(N3CCOCC3)cc2)nc2ccccn12 | 3.96 | 
17 | COc1ccc(CCN2CCC(CNC(=O)c3cnn(-c4ccccc4)c3C3CCN(C(=O)OC(C)(C)C)CC3)CC2)cc1 | -15 | 
18 | COc1ccc(C(C)=O)cc1CSc1nc(NCCc2ccccc2)c2ccccc2n1 | -11 | 
19 | O=C(NCCc1ccc(Cl)cc1)c1ccc2c(c1)N(Cc1ccc(Cl)cc1)C(=O)CS2 | -4.7 | 
20 | O=C(c1ccc(F)cc1)c1cn(Cc2ccccc2)c2cc3c(cc2c1=O)OCO3 | -10.5 | 
21 | CCN(CC)C(=O)CSc1nc(-c2ccccc2F)nc2c1Cc1c(CO)cnc(C)c1O2 | -20.7 | 
22 | Cc1ccc(-c2sc(C(=O)Nc3ccc(Br)cc3)cc2CC(=O)O)cc1 | -3.84 | 
23 | CCCOc1ccc(-c2nn(-c3ccccc3)cc2C2NC(=O)NC(C)=C2C(=O)OC(C)C)cc1 (stereo not given) | -11.1 | 

Row | SMILES | activity, negative = inhibition [%] | Potency
24 | CCn1nc(C)c2c(-c3ccccc3)cc(=O)n(C(C)C(=O)NCc3ccccc3OC)c21 (stereo not given) | -20.2 | 
25 | CCC1CCCCN1C(=O)CSc1nc2c([nH]c3ccccc32)c(=O)n1-c1cccc(OC)c1 (stereo not given) | -12.2 | 
26 | Cc1cccc(-n2cnc3cc(C(=O)NCc4ccccc4Cl)ccc32)c1 | -7.99 | 
27 | COc1ccccc1C(=O)NCCn1cc(SCc2ccccc2Cl)c2ccccc21 | -0.695 | 
28 | OCC1O[C@H]([S-])[C@H](O)[C@@H](O)[C@@H]1O.[Au+] (stereo not given in full) |  | 12.6 µM (active)
29 | COc1ccccc1C(=O)Oc1c(Sc2ccccc2)c(C)nn1-c1ccccc1 | 3.97 | 
30 | CCc1ccc(CN(Cc2ccco2)c2cnc(S(C)(=O)=O)nc2C(=O)Nc2ccc(C)c(Cl)c2)cc1 | -7.49 | 
31 | CCN1C(=O)c2ccccc2S(=O)c2ccc(C(=O)N3CCN(c4cccc(C)c4)C(C)C3)cc21 (stereo not given) | -22.1 | 
32 | CCCCN(CC)CCCNC(=O)c1cn(CC)c2ccc(S(=O)(=O)N3CCc4ccccc4C3)cc2c1=O | -21.8 | 
33 | Cc1cc(OCCCSc2nc(-c3ccc(C(C)(C)C)cc3)nc3cc(=O)[nH]n23)ccc1Cl |  | 31.6 µM (active)
34 | CC(C)c1ccc(NC(=O)c2ccc3c(O)c(S(=O)(=O)c4ccccc4)c(=O)[nH]c3c2)cc1 |  | 31.6 µM (active)
35 | Cc1ccc(C)c(Cn2nc(-c3cc(C)ccc3C)ccc2=O)c1 | -23.4 | 
36 | Cc1cccc(N(CC(=O)NCCSCc2cccc(Cl)c2)S(=O)(=O)c2ccccc2)c1C | -3.57 | 
37 | CCOc1ccc(NC(=O)CN(C)S(=O)(=O)c2ccc3c(c2)c(=O)n(C)c(=O)n3C)cc1 | 8.36 | 
38 | CCN(CC)CCNC(=O)c1ccc2c(=O)n3nc(Nc4cccc(Cl)c4C)sc3nc2c1 |  | 50.1 µM (active)
39 | CC(C)(Sc1ccc(CCN(CCCCC2CCCCC2)C(=O)NC2CCCCC2)cc1)C(=O)O |  | 31.6 µM (active) and 112 µM (active)
40 | CCc1cccc(-n2c(C)nc3c(cnn3-c3ccc(C)c(C)c3)c2=O)c1 | -7.64 | 
41 | COc1ccccc1CNC(=O)c1cnn2c(C)c(Cc3ccc(F)cc3)c(C)nc12 | -10.8 | 
42 | O=C(CCCCCn1c(=O)[nH]c2ccccc2c1=O)NCc1ccc(Cl)cc1 | 9.51 | 
43 | Cc1ccc(Nc2c3c(nc4nc(-c5cccs5)nn24)CCCC3)cc1F | -24.6 | 
44 | Cc1ccc(-c2nc(C(=O)N3CCN(c4ccccc4)CC3)c3n2CCCCC3)cc1 | -10.4 | 
45 | Cc1cc(C)c(NC(=O)CSc2ncc(S(=O)(=O)c3ccc(C(C)(C)C)cc3)c(=O)[nH]2)c(C)c1 | -9.91 | 
